Assay results from PubChem BioAssay (NCATS).
Records with an inconclusive call do not appear. Unmarked numbers belong to inactive results. Calls of active or inactive are those of the source. Calls follow the shape of the dose curve; as a rule, active = well fitted inhibition curve with a large enough effect; inconclusive = small, poorly fitted or top-dose-only effect; inactive = flat fitted curve, though single readings scatter. Where a SMILES comes first, the peptide text is derived from it. Bridges are numbered along the chain shown (N, C = ends). [ ]: non-standard residue; d: D form. The star is where a group is joined. X1 = CCC(C)C(N)C1=NC(C(=O)*)CS1; dOrn = NCCC[C@@H](N)C(=O)O

assay: P-glycoprotein substrates identified in KB-8-5-11 adenocarcinoma cell line, qHTS therapeutic library screen (AID 1346987); settings: KB-8-5-11 (P-gp overexpressing) viability, CellTiter-Glo, 72 h; series mostly up to 44.5 µM; activity change, negative = cytotoxicity: at the top concentration; also: nearly all actives have a fitted effect of over 65% in size
From the text: The ATP-binding cassette transporters P-glycoprotein (P-gp) is known to limit brain penetration of many chemotherapy drugs. […] As such, we developed a high-throughput screen (HTS) to identify substrates of P-gp from a series of chemical libraries including the National Center for Advancing Translational Sciences Pharmaceutical Collection NPC, 2,816 compounds), testing a total of 10,804 compounds, most of which have known mechanisms of action. We used the CellTiter-Glo viability assay to test library compounds against the parental KB-3-1 human cervical adenocarcinoma cell line and the colchicine-selected sub-line KB-8-5-11 that over-expresses P-gp. KB-8-5-11 cells were also tested in the presence of a P-gp inhibitor (tariquidar) to assess reversability of transporter-mediated resistance. Of the tested compounds, a total of 90 P-gp substrates were identified including 55 newly identified P-gp substrates. Substrates were confirmed using an orthogonal killing assay against HEK-293 cells transfected with P-gp. As exemplars, we confirmed that […] (cyclin-dependent kinase inhibitor); AT9283, (Janus kinase 2/3 inhibitor); ispinesib (kinesin spindle protein inhibitor); gedatolisib (PKI-587, phosphoinositide 3-kinase/mammalian target of rampamycin inhibitor); GSK-690693 (AKT inhibitor); and KW-2478 (heat shock protein 90 inhibitor) were substrates , and direct ATPase stimulation was assessed. ABCG2 was also found to confer high levels of resistance to AT9283, GSK-690693 and gedatolisib, while ispinesib, AT7519 and KW-2478 were weaker substrates.
The HeLa derivative cell line, KB-3-1, and its colchicine-selected, P-gp-overexpressing subline, KB-8-5-11 were maintained in DMEM with 10% FCS and Pen/Strep with glutamine at 37 degree C in 5% CO2. For KB-8-5-11 cells, colchicine was added to the medium at a concentration of 100 ng/mL. HEK-293 cells transfected with empty vector (pcDNA) or vector containing human ABCB1 (MDR-19) or ABCG2 (R-5) have been described previously (Robey, Lin, Qiu, Chan & Bates, 2011) and were maintained in EMEM supplemented with 10% FCS, Pen/Strep and glutamine with 2 mg/ml G418 to select for the expression of the transporter. Cultures were confirmed to be free of mycoplasma infection using the MycoAlert Mycoplasma Detection Kit (Lonza, Walkersville, MD). For the screen, assay medium was identical to culture medium except for KB-8-5-11 where colchicine was excluded from the medium.
All cell lines were plated into 1536-well plates at 500 cells/well in 5 uL media. Compounds were then pinned in dose-response using a 1536-head pin tool (Kalypsis, San Diego, CA) and plates were incubated at 37 degree C in 5% CO2 for an additional 72 h. CellTiter-Glo reagent (Promega) was dispensed into the wells, incubated for 5 min and luminescence was read on a ViewLux instrument (Perkin-Elmer). Cytotoxic compounds were defined as those that yielded a curve class of -1.1, -1.2, -2.1, -2.2, -2.3, or -2.4, a maximum response of >50% and an AC50 of < 10 uM. Cherry-picked hits from screening analysis were tested with both the KB pair of cell lines, and the pcDNA (empty vector control) and MDR-19 (P-gp overexpressing) pair were tested, in the absence and presence of tariquidar.
% is scaled to controls: 0 for no effect and ±100 for the full control effect; potency is read from the fitted curve at half-maximal effect.

SMILES | Potency | activity change, negative = cytotoxicity | outcome
Cc1nc2c(-c3cnc(N)nc3)nc(N3CCOCC3)nc2n1C(C)C | 0.259 µM (active) | – | –
CC1=C2C(=O)C=C(CO)[C@@H]2[C@H]2OC(=O)[C@H](C)[C@@H]2[C@@H](O)C1 | – | 6.88% | –
CC1=CC(=O)CC(C)(C)C1CCC(C)OC1OC(COC(=O)c2cc(O)c(O)c(O)c2)C(O)C(O)C1O (stereo not given) | – | 1.57% [at 17.3 µM] | –
Clc1ccc2c(c1)C1=NCCN1c1c(-c3noc(C4CC4)n3)ncn1-2 | – | -12.8% | –
O=c1ccn([C@@H]2O[C@H](CO)[C@@H](O)[C@H]2O)c(=O)[nH]1 | – | – | inactive
CC(=O)O[C@H]1[C@H](C)[C@@H](O)[C@H]2[C@@H]1C=C(C(=O)O)[C@H]1C[C@@H]3[C@H]([C@H]21)[C@H]1C(=O)O[C@@H]2CC[C@@]3(C)O[C@]1(O)[C@@H]2C | – | 8.35% [at 17.3 µM] | –
C/C=C1/[C@H](O[C@@H]2O[C@H](CO)[C@@H](O)[C@H](O)[C@H]2O)OC=C(C(=O)OC)[C@H]1CC(=O)O[C@@H]1O[C@H](CO)[C@@H](O)[C@H](O)[C@H]1O | – | 4.99% [at 17.3 µM] | –
C=C[C@H]1[C@H](O[C@@H]2O[C@H](CO)[C@@H](O)[C@H](O)[C@H]2O)OC=C2C(=O)OCC[C@]21O | – | – | inactive
C[C@@H]1O[C@@H](O[C@H]2[C@H](OC(=O)[C@]34CCC(C)(C)C[C@H]3C3=CCC5[C@@]6(C)CC[C@H](O[C@@H]7O[C@H](CO[C@@H]8OC[C@H](O)[C@H](O)[C@H]8O)[C@@H](O)[C@H](O)[C@H]7O)C(C)(C)C6CC[C@@]5(C)[C@]3(C)C[C@H]4O)OC[C@@H](O)[C@@H]2O)[C@H](O)[C@H](O)[C@H]1O[C@@H]1OC[C@H](O)[C@H](O[C@@H]2OC[C@@H](O)[C@H](O)[C@H]2O)[C@H]1O (stereo not given in full) | – | 1.25% [at 9.29 µM] | –
CCOC(=O)O[C@]1(C(=O)COC(=O)CC)CC[C@H]2[C@@H]3CCC4=CC(=O)C=C[C@]4(C)[C@H]3[C@@H](O)C[C@@]21C | – | -6.35% [at 17.3 µM] | –
CCC(C)C(N)C1=NC(C(=O)N[C@@H](CC(C)C)C(=O)N[C@H](CCC(=O)O)C(=O)N[C@H](C(=O)N[C@H]2CCCCNC(=O)[C@H](CC(N)=O)NC(=O)[C@@H](CC(=O)O)NC(=O)[C@H](Cc3cnc[nH]3)NC(=O)[C@@H](Cc3ccccc3)NC(=O)[C@H]([C@@H](C)CC)NC(=O)[C@@H](CCCN)NC2=O)[C@@H](C)CC)CS1 (stereo not given in full) (X1-L[dE]IK[dOrn]I[dF]H[dD]N; lactam 4-C) | inactive | – | –
CCOc1c2c(c(OCC)c3ccccc13)C(=O)N(c1ccc(CC(=O)NS(=O)(=O)c3ccccc3)cc1)C2 | – | – | inactive
O=C1NC(=Nc2ccccc2F)S/C1=C\c1ccc(C(=O)O)cc1 | – | – | inactive
COC(=O)CC1(O)C(=O)Nc2ccccc21 (stereo not given) | – | – | inactive
CC1CCC2C(C)(C)CC(C)(CO)C2(O)C1C(=O)O (stereo not given) | – | – | inactive
CC(C)C1=CC2=CCC3[C@](C)(CCC[C@@]3(C)C(=O)O)C2CC1O (stereo not given in full) | – | 8.09% | –
C[C@@H]1C/C=C/C=C\C=C\C=C\[C@H](O[C@@H]2O[C@H](C)[C@@H](O)[C@H](N)[C@@H]2O)C[C@@H]2O[C@](O)(C[C@@H](O)C[C@H]3O[C@@H]3/C=C/C(=O)O1)C[C@H](O)[C@H]2C(=O)O | – | – | inactive [at 17.3 µM]
C[C@]12CCC(=O)C=C1CC[C@@H]1[C@@H]2[C@@H](O)C[C@@]2(C)[C@H]1CC[C@]2(O)C(=O)COP(=O)(O)O | – | -23.2% | –
COc1cc(C(C)=O)ccc1O[C@@H]1O[C@H](CO[C@@H]2O[C@@H](C)[C@H](O)[C@@H](O)[C@H]2O)[C@@H](O)[C@H](O)[C@H]1O | – | – | inactive [at 17.3 µM]
CC1NC(=O)C(Cc2c[nH]c3ccccc23)NC1=O (stereo not given) | – | – | inactive

SMILES | Potency | activity change, negative = cytotoxicity | outcome
COC(=O)c1cc(CN2CCN(C(=N)N)CC2)cc(C(=O)N2CCN(C(=O)c3ccc(C(=N)N)cc3)CC2)c1 | – | – | inactive
CCCCCCCCCCCCCCCC(=O)OCC(COC(=O)CCCCCCCCCCCCCCC)OC(=O)CCCCCCCCCCCCCCC | – | -9.26% | –
COc1c(C(CC(C)C)OC(C)=O)ccc(Oc2c(O)cc(C)cc2/C=C/C(C)=O)c1C(=O)O (stereo not given) | – | 3.34% [at 17.3 µM] | –
O=C(c1ccc(C#Cc2cccc(F)c2)cn1)N1CC2CC2C1 (stereo not given) | – | -16.4% | –
C[C@@H]1O[C@@H](O[C@@H]2[C@@H](O)[C@H](O[C@@H]3[C@@H](O)[C@@H](O)[C@H](O[C@H]4[C@H](OC(=O)[C@]56CCC(C)(C)C[C@H]5C5=CCC7[C@@]8(C)C[C@H](O)[C@H](O[C@@H]9O[C@H](C(=O)O)[C@@H](O)[C@H](O)[C@H]9O)[C@@](C)(CO)C8[C@H](O)C[C@@]7(C)[C@]5(C)CC6)OC[C@H](O)[C@@H]4O)O[C@H]3C)OC[C@H]2O)[C@H](O)[C@H](O)[C@H]1O (stereo not given in full) | – | – | inactive [at 9.29 µM]
COc1cc(/C=C/C(=O)OC2CC(OC(C)=O)C(OC(C)=O)C3C2CCC2C(=O)OC(c4ccoc4)CC23C)ccc1O[C@@H]1O[C@H](CO)[C@@H](O)[C@H](O)[C@H]1O (stereo not given in full) | – | -12.1% [at 17.3 µM] | –
O=C(/C=C/c1ccc(O)cc1)OC[C@H]1O[C@@H](OC(=O)/C=C/c2ccccc2)[C@H](O)[C@@H](O)[C@@H]1O | – | 2.77% [at 17.3 µM] | –
CN(C)C/C=C/C(=O)Nc1ccc(C(=O)Nc2cccc(Nc3ncc(Cl)c(-c4c[nH]c5ccccc45)n3)c2)cc1 | 5.17 µM (active) | – | –
C=C1[C@H]2CC[C@]3(O)[C@@](CC[C@@H]4[C@](C)(C(=O)O)CCC[C@]43C)(C2)[C@H]1OC(=O)/C(C)=C\C | – | – | inactive [at 17.3 µM]
CC1=CC(=O)OC(C)(CC(C)(O)C(=O)O)C1 (stereo not given) | – | 8.13% | –
COc1ccc([C@@H]2N[C@H](C(=O)O)Cc3c2[nH]c2ccccc32)cc1CN1CCN(c2ccccc2F)CC1 | – | 9.21% | –
N[C@@H](CC(=O)N1CCn2c(nnc2C(F)(F)F)C1)Cc1[nH]nc2c(F)c(F)ccc12 | – | 0.719% | –
O=C(NCC(=O)N1CC[C@H](NC2CCC(O)(c3ccc(-c4ncccn4)cn3)CC2)C1)c1cccc(C(F)(F)F)c1 (stereo not given in full) | – | 8.28% | –
Cc1nn(C)c(COc2ccc(N3CCN(S(=O)(=O)N(C)C)CC3)cc2)c1-c1cccc2c(CCCOc3cccc4ccccc34)c(C(=O)O)n(CCN3CCOCC3)c12 | – | – | inactive
COc1cc(C(=O)OC[C@H]2O[C@H](O[C@@]3(CO)O[C@@H](CO)[C@H](O)[C@H]3O)[C@H](O)[C@@H](O)[C@@H]2O)ccc1O | – | – | inactive [at 17.3 µM]
COc1ccccc1CC(C(=O)O)N(C)C(=O)c1ccccc1 (stereo not given) | – | 7.3% | –
COC1=Cc2c(nc3n(c2=O)C(C)C(=O)NC3(O)C(C)C)OC=C1 (stereo not given) | – | 0.547% | –
COc1cccc(-c2ccc([C@@H](Oc3cc(-c4ccc(C[C@H](N)C(=O)O)cc4)nc(N)n3)C(F)(F)F)cc2)c1 | – | – | inactive
CC1(C)CC(=O)N(CCCCN2CCN(c3ncccn3)CC2)C(=O)C1 | – | -6.57% | –
CC(=O)O[C@@H]1C[C@]2(C)[C@@]3(CCC4[C@@]5(C)CC[C@H](O[C@@H]6O[C@H](C(=O)O)[C@@H](O)[C@H](O[C@@H]7O[C@H](CO)[C@H](O)[C@H](O)[C@H]7O[C@@H]7O[C@@H](C)[C@H](O)[C@@H](O)[C@H]7O[C@@H]7OC[C@](O)(CO)[C@H]7O)[C@H]6O[C@@H]6O[C@H](CO)[C@H](O)[C@H](O)[C@H]6O)C(C)(C)C5CC[C@]42C)O[C@@H](O)[C@]12C3CC(C)(C)[C@@H](OC(=O)/C=C/c1ccc(O)c(O)c1)[C@@H]2OC(=O)/C=C/c1ccccc1 (stereo not given in full) | – | – | inactive [at 9.29 µM]
